# A selection: hits, their analogues and other compounds. The true share with any hit is near 3%.
# Measles CPE = protection of cells from measles virus; Measles virus-infected cells, CPE protection, absorbance; protection (pct of control), % at 4 µM; 1.5% of 140,000 active; AID 841; in the data active = protection mostly above about 24%, no sharp cut-off; inactive = mostly below about 26%
# ROMK mod = modulators of human ROMK potassium channel | P48048 | Tet-inducible ROMK, thallium flux fluorescence; actives lie on both sides | B-score at 10 µM | AID 1918 | 2% of 130,000 active;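 active = signal ratio slope over the read window, or its plate-corrected B-score, at least 3 SD from the plate mean, either direction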;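 also: B-score of the F/F0 ratio slope over 7 to 12 s after thallium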
# Target sequence (P48048 whole entry, looked up): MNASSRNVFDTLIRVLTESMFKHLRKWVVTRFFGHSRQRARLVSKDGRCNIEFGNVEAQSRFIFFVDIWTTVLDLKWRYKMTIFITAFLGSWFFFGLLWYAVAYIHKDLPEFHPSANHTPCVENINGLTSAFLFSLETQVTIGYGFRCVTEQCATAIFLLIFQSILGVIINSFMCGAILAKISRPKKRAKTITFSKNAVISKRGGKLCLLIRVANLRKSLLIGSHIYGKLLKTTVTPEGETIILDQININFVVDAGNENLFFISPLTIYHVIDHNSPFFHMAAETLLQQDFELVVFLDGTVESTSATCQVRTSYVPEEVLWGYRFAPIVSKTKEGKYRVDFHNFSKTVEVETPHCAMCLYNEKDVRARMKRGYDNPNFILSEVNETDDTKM
# SDO1 yeast rescue = compounds rescuing growth of sdo1-depleted yeast, bone marrow failure model | S. cerevisiae sdo1-depleted JHY4D growth rescue, OD600 30 h; stronger effect = higher value; pdr5 snq2 efflux-pump mutant strain | 0.21% of 140,000 active | z-score at 10 µM;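 active = z-score above 3 at both the 24 hr and the 30 hr optical density reads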
# Insulin prom inh = TRM-6 insulin promoter activity inhibition; AID 1273; TRM-6 cells (human fetal islet line), insulin promoter-eGFP reporter, imaging; reporter expression induced with tamoxifen; 0.9% of 130,000 active; inhibition, % at 2 µM;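 active = inhibition above the mean plus 3 SD, with well images judged a real hit on visual review, cut at about 60% in these data, passing the limit was not always enough; inconclusive = inhibition over the cutoff but images rejected on review; inactive = inhibition not above the cutoff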
# A number is an active result; . = inactive; ? = inconclusive; / = no result given; + = active, no number.
SMILES,Measles CPE,ROMK mod,SDO1 yeast rescue,Insulin prom inh
COC(=O)c1ccc(Cn2c(O)c(N=O)c3ccccc32)o1,66,/,.,/
CC[n+]1c(/C=C/Nc2ccccc2)oc2ccc(OC)cc21,/,.,/,.
CCCS(=O)(=O)N1CCC(C(=O)NCCCOCC)CC1,.,/,.,/
Cc1nc2ccccn2c1C(=O)NN=C1C2CC3CC(C2)CC1C3,38,/,.,.
NC(=O)COC(=O)CC(NC(N)=O)c1ccc(Cl)cc1 (configuration not stated),37,/,.,/
Nc1ccc2c(c1)CC(=O)c1ccccc1S2,.,.,.,77
COc1cccc(C2C(C(C)=O)=C(O)C(=O)N2CCc2c[nH]c3ccccc23)c1 (configuration not stated),.,/,.,.
CC(=O)Nc1ccccc1NC(=O)CN(C)S(=O)(=O)c1ccc(C)cc1,.,/,.,.
CC(=O)c1c(OC(=O)c2ccc(C)cc2)c2ccccc2n1C,71.2,/,.,100.0
O=C(CNC(=O)c1cccs1)NCC(=O)OCc1cccc(Cl)c1,+,/,.,/
CCC(=O)Nc1nc2ccc(S(C)(=O)=O)cc2s1,52,/,.,.
CCOc1ccc(S(=O)(=O)N(C)c2ccc(OCC(=O)NCC3CCCO3)cc2)cc1 (configuration not stated),/,.,/,.
CCc1cccc(C)c1NC(=O)c1ccoc1C,43.8,/,.,.
CN1/C(=C\C=N\O)C(C)(C)c2ccccc21,/,.,/,/
COc1ccc(N=Nc2[nH]c3ccc(C)cc3c2O)cc1,.,.,.,.
CCN(CC)c1ccc(NC(=O)c2ccc(=O)[nH]c2)cc1S(=O)(=O)Nc1ccccc1OC,/,.,/,.
CCC(C(=O)NCc1ccco1)N(C(=O)CNS(=O)(=O)c1ccc(C)cc1)c1ccccc1OC (configuration not stated),.,.,.,.
CS(=O)(=O)c1ccc(C(=O)NCCN2C(=O)S/C(=C\c3cccnc3)C2=O)cc1[N+](=O)[O-],/,.,/,/
O=[N+]([O-])c1cc(S(=O)(=O)NCCN2CCOCC2)ccc1Sc1nnnn1-c1ccccc1,.,.,.,.
N#CCCn1cc(C=C(C#N)C#N)c(-c2ccc(Cl)cc2)n1,/,.,/,/
CCOc1ccc(-n2c(SCC(=O)Nc3ccc4c(c3)OCO4)nc3ccccc3c2=O)cc1,45,/,.,.
Cc1cc(C)nc(SCc2nnc(SCC(=O)Nc3nccs3)n2Cc2ccco2)n1,40.7,/,.,.
COC(=O)c1sc(N2C(=O)C(=O)/C(=C(/O)c3ccccc3)C2c2ccco2)nc1C (configuration not stated),.,.,.,.
Cc1nc2c3ccccc3[nH]c(=O)n2n1,68.2,/,.,.
CC(=O)SCCC(=O)N1C(C)CCCC1C(=O)O (configuration not stated),.,/,.,/
SMILES,Measles CPE,ROMK mod,SDO1 yeast rescue,Insulin prom inh
COc1ccccc1N1CCN(Cc2cccs2)CC1,96,.,.,/
Nc1c(C(=O)N/N=C/c2ccc(Cl)cc2)cnn1-c1ccccc1,/,.,/,/
Cc1ccc(S(=O)(=O)N(C)c2c(C)ccc(S(N)(=O)=O)c2C)cc1,/,.,/,.
COc1ccc(C/C(C)=N/NC(=S)Nc2ccc(C)c(C)c2)cc1,19.7,/,.,/
O=C1c2cccnc2-c2ncccc21,46.1,/,.,.
CC1(C)CC(=O)c2cnc(NCC3CCCO3)nc2C1 (configuration not stated),29.7,/,.,.
c1ccc(CNc2ncnc3scc(-c4cccs4)c23)nc1,/,.,/,.
CCCn1c(N)c(C(=O)CSc2nc(C)cs2)c(=O)[nH]c1=O,.,/,.,77
c1csc(-c2cn3ccc4ccccc4c3n2)c1,/,/,/,85.7
Cc1ccc(S(=O)(=O)CNC(=S)c2cccc(Cl)c2)cc1,43,/,.,.
CCN(CC)S(=O)(=O)c1ccc(/C=C/C(=O)OCC(=O)Nc2ccc(S(N)(=O)=O)cc2)cc1,27.9,.,.,.
CN1CCCCC1=NCCCn1cnc2c1c(=O)n(C)c(=O)n2C,19,/,.,/
COc1ccc(-c2nc(SCC(=O)NCc3ccco3)c(-c3ccccc3)[nH]2)cc1OC,.,.,.,72.4
Cc1cccc(C)c1NC(=O)COC(=O)c1c2c(nc3ccccc13)/C(=C\c1ccc3c(c1)OCO3)CCC2,.,.,.,.
CCC(CC)NCc1ccc2c(c1)c1ccccc1n2CC,/,.,/,.
CS(=O)(=O)N1CCc2cc(-c3csc(NC(=O)Cc4ccccc4)n3)ccc21,117.7,/,.,.
